Laboratory results from PubChem BioAssay (NCI).
About 83,000 compounds went through this panel and 20% of them were active in at least one assay; those are over-represented in the sample as a whole.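 Single-concentration screen, 48 h exposure, 96-well plates. Endpoint: percent growth. Below 10 = active.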 Unmarked numbers belong to inactive results. Calls of active or inactive are those of the source.

test system: MDA-MB-468 breast; experiment: NCI-60 one-dose screen, 48 h (100 = growth as untreated, 0 = no growth, -100 = all killed); conditions: 10 µM unless noted

| SMILES | growth |
| --- | --- |
| C=C1C(=O)O[C@H]2[C@H]1CC/C(COC(=O)NCc1c[nH]c3ccc(F)cc13)=C\CC[C@@]1(C)O[C@@H]21 | -58.1% (active) |
| O=C(Nc1cccnc1)c1ccc2ccc3ccc(C(=O)Nc4cccnc4)nc3c2n1 | -1.83% (active) |
| CC(=O)OCc1nc(C#N)c(N(C)C)o1 | 94.1% |
| CCOC(=O)C1CCCN1C(=O)C1(NC(C)=O)CCCC1 (stereo unspecified) | 98.9% |
| COCCCNCC(=O)Nc1c(C)cccc1C | 112% |
| CC1=NN(c2nc(-c3ccc(Cl)cc3)c(C#N)c(N3CCOCC3)n2)C(=O)C1 | 98.3% |
| COc1cc2oc(-c3cccc(NC(=O)c4ccc5c(c4)OCO5)c3)cc(=O)c2c(OC)c1OC | 75.5% |
| CN1C(=O)NC(c2ccc(Cl)cc2)(c2ccc(Cl)cc2)C1=O | 104% |
| O=S1(=O)N(CCNc2nccc(-c3c(-c4cccc(O)c4)nc4sccn34)n2)CCN1Cc1ccccc1 | 94.4% |
| N#CC1=C(N)Oc2cc(N)ccc2C1c1cccnc1 (stereo unspecified) | 97.9% |
| C[C@]12O[C@H](C[C@]1(O)CO)n1c3ccccc3c3c4c(c5c6ccccc6n2c5c31)CNC4=O | -47.5% (active) |
| COC(=O)/C=C1\S/C(=N\Nc2ccc([N+](=O)[O-])cc2[N+](=O)[O-])N(C2CCCCC2)C1=O | 45.1% |
| C#Cc1cccc(NC(=O)c2ccc(NC(=O)C=C)cc2)c1 | 14.6% [8.25 µM] |
| Cc1oc2ccc(O)c(CN3CCCCCC3)c2c1C(=O)Nc1ccc(C(F)(F)F)cc1 | 5.74% (active) |
| CCCCN(CCCC)CCC(O)c1cc2ccc(C(F)(F)F)cc2c2cc(C(F)(F)F)ccc12 (stereo unspecified) | 39.6% |
| COC(=O)c1c2c(c(C)[n+]([O-])c1C)C(=O)C=C(NCc1ccc(Cl)cc1)C2=O | -67% (active) |
| CCc1ccc(NC(=O)N[C@@H](Cc2cccc(C)c2)C(=O)N[C@@H]2C(=O)N3CCC[C@H]3C(=O)N3CCCC[C@H]3C(=O)N[C@@H](CO)C(=O)N3C[C@H](C)C[C@H]3C(=O)O[C@H]2C)c(F)c1 | -14.2% (active) |
| COc1ccc(Nc2nc(SC)nc(-c3cccc([N+](=O)[O-])c3)c2C#N)cc1 | 54.7% |

| SMILES | growth |
| --- | --- |
| O=C(CSc1nc2sc3c(c2c(=O)n1-c1ccc(Cl)cc1)CCCC3)N/N=C/c1ccc(F)cc1 | 129% |
| FC(F)(F)c1ccc(CNc2ccc(Cc3c[nH]c4ncc(Cl)cc34)cn2)cn1 | -0.191% (active) |
| Nc1cc2c(cc1Br)-c1c(C(=O)O)cccc1C2O (stereo unspecified) | 74.6% |
| O=P(O)(O)OCC(O)CO (stereo unspecified) | 100% |
| CCOC(=O)n1cc(-c2nonc2-c2cn(C)c3ncccc23)c2cc(F)ccc21 | -7.17% (active) |
| O=[N+]([O-])c1cc(-c2ccccc2)c(O)c([N+](=O)[O-])c1 | 71.5% |
| Cc1nn(-c2ccccc2)c2ncnc(N/N=C/c3ccccc3O)c12 | -31.7% (active) |
| CS(=O)(=O)Nc1ccc(Nc2c3ccccc3nc3cc(N)ccc23)cc1 | -52.9% (active) |
| COc1ccccc1S(=O)(=O)Nc1ccc2c3c(cc(-c4cnn(C5CC5)c4)nc13)C(=O)N2C | 50.9% |
| CCCCCc1c(C)[nH]c(/C=C2\N=C(c3ccc[nH]3)C=C2OCc2ccccc2)c1C | -51.6% [100 µM] (active) |
| CC1(C)CC2=C3C=C[C@@H]4[C@@]5(C)CCC(=O)C(C)(C)[C@@H]5CC[C@@]4(C)[C@]3(C)CC[C@@]2(C(=O)O)CC1=O | 74.2% |
| O=C(CCCNC(=O)c1nc(-c2ccccc2)n(-c2ccccc2)n1)NO | 98.8% |
| CNc1ccc(Br)c2c1C(=O)c1ccccc1C2=O | 112% |
| COc1ccc(-c2csc(N/N=C/c3c(-c4ccc(S(C)(=O)=O)cc4)nc4ccccn34)n2)cc1 | 106% |
| CN1CCN(Cc2ccc(NC(=O)c3cncc(C#Cc4cnc(N)c5ccccc45)c3)cc2C(F)(F)F)CC1 | -80.8% (active) |
| O=C(Nc1ccc(-n2ccc3c(NC(=O)c4ccccc4)ncnc32)cc1)Nc1ccc(Cl)c(Cl)c1 | -36.7% (active) |
| COc1cc(-c2csc(NC(=O)Nc3ccc(Cl)cc3)n2)cc(OC)c1OC | 13.5% |
| O=C(Nc1cccc(-n2ccc3c(NC(=O)c4ccccc4)ncnc32)c1)Nc1ccc(Cl)c(C(F)(F)F)c1 | -2.39% (active) |
